In PubChem BioAssay (NCI) one finds growth data, which are given here for 13 compounds.

The panel holds about 83,000 compounds, 20% with a hit somewhere; the sample as a whole holds those more often.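 Cells were grown in 96-well plates and exposed to the test compound at a single concentration for 48 hours; results are reported as percent growth, with values below 10 considered active.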 A number with no mark means an inactive call. The source made the active and inactive calls.

Test systems include NCI-H23 lung; NCI-H226 lung; NCI-H322M lung; HOP-62 NSCLC; NCI-H460 lung; HOP-92 NSCLC; NCI-H522 lung; A549/ATCC NSCLC; 786-0 renal; COLO 205 colon.
Holding throughout (experiment): NCI-60 one-dose screen, 48 h (100 = growth as untreated, 0 = no growth, -100 = all killed)
Common to all, as to conditions: 10 µM unless noted

`COc1cc2c3c(c4c5ccccc5[nH]c4c2c(OC)c1OC)C(=O)N(CCN1CCOCC1)C3=O`: the growth in the test on NCI-H23 lung was 63%; in the test on NCI-H226 lung, 69.8%; with NCI-H322M lung it was 68.2%; with HOP-62 NSCLC it was 59.9%; in the test on NCI-H460 lung it was 18.6%; in the test on HOP-92 NSCLC it was 75.4%. For the same compound, the growth in the test on NCI-H522 lung is 35.4%; with A549/ATCC NSCLC, 45.1%; in the test on 786-0 renal, 56.2%; with COLO 205 colon, 56.4%.
For `N=C(N)c1ccc(OCCCCCCCCCCOc2ccc(C(=N)N)cc2)cc1`, the growth was -69.5% (active) with NCI-H23 lung; -71.7% (active) with NCI-H226 lung; -99% (active) in the test with NCI-H322M lung; -76.6% (active) in the test on HOP-62 NSCLC; -88.6% (active) in the test with NCI-H460 lung; -86.1% (active) in the test with HOP-92 NSCLC. In addition, the growth is -75.8% (active) in the test on NCI-H522 lung, -85.4% (active) with A549/ATCC NSCLC, -89.8% (active) in the test with 786-0 renal and -61.6% (active) in the test with COLO 205 colon.
As for `c1ccc(-c2c(-c3ccccc3)[n+](Cc3ccc4ccccc4c3)c(-c3cccc4ccccc34)n2Cc2ccc3ccccc3c2)cc1`, the growth with NCI-H23 lung is -38.4% (active); in the test on NCI-H226 lung it was -42.3% (active); with NCI-H322M lung it was 4.47% (active); with HOP-62 NSCLC, -84.7% (active); in the test on NCI-H460 lung, -80% (active); with HOP-92 NSCLC, -53.9% (active). The growth in the test with NCI-H522 lung is -39.5% (active); with A549/ATCC NSCLC, -45.1% (active); with 786-0 renal it was -68.3% (active); in the test with COLO 205 colon, -65% (active).
For `CN(C)c1ccc(C2C(C#N)=C(/N=C/c3ccccc3)Oc3c2ccc2ccccc32)cc1` (stereo not given), the growth in the test on NCI-H23 lung was 80.9%; in the test on NCI-H226 lung it was 55.5%; in the test with NCI-H322M lung it was 98.5%; in the test on HOP-62 NSCLC, 51.2%; in the test on NCI-H460 lung, 51.3%; with HOP-92 NSCLC, 59.8%. The growth was 36.4% in the test with NCI-H522 lung, 71.4% in the test on A549/ATCC NSCLC, 89% with 786-0 renal and 116% in the test with COLO 205 colon.
Regarding `OC(c1ccc(F)c(C(F)(F)F)c1)c1cnccc1NC1CCCCC1` (stereo not given), the growth was 51.7% in the test on NCI-H23 lung; 78.1% in the test on NCI-H226 lung; 89.5% in the test on NCI-H322M lung; 85.8% in the test with HOP-62 NSCLC; 69.5% in the test with NCI-H460 lung; 40.2% with HOP-92 NSCLC. Further, the growth in the test on NCI-H522 lung is 67.1%; in the test with A549/ATCC NSCLC it was 69.9%; with 786-0 renal it was 63.6%; in the test with COLO 205 colon, -60.8% (active).
Take `COc1ccc(/C=C/c2nc(Nc3ccc(Cl)cc3)c3ccccc3n2)cc1`: the growth in the test on NCI-H23 lung is 73.1%; with NCI-H226 lung it was 71.1%; in the test on NCI-H322M lung, 44.3%; with HOP-62 NSCLC, 69%; in the test on NCI-H460 lung it was 18.2%; in the test with HOP-92 NSCLC it was 63.5%. The growth with NCI-H522 lung was 69.3%; in the test with A549/ATCC NSCLC, 35%; in the test with 786-0 renal, 36.9%; with COLO 205 colon, 63.1%.
For the compound `CCOC(=O)Oc1c(OC)cc(C(=O)c2ccc(OC)c(OC(=O)CCl)c2OC)cc1OC`, the growth with NCI-H23 lung was 32.5%; in the test with NCI-H226 lung, 64.5%; with NCI-H322M lung, 45.2%; in the test on HOP-62 NSCLC, 16.9%; with NCI-H460 lung, 10.4%; in the test on HOP-92 NSCLC, 57%. Besides, the growth in the test with NCI-H522 lung was 8.85% (active); in the test with A549/ATCC NSCLC it was 22.9%; with 786-0 renal, 19.2%; in the test on COLO 205 colon it was 94.8%.
As to `O=C(O)c1ccc(NCc2cn(-c3ccc(C(F)(F)F)cc3)nc2-c2ccc(C(=O)O)cc2)cc1`, the growth was 107% with NCI-H23 lung; 111% in the test with NCI-H226 lung; 106% in the test on NCI-H322M lung; 101% with HOP-62 NSCLC; 103% with NCI-H460 lung; -7.09% (active) with HOP-92 NSCLC. The growth is 93.1% with NCI-H522 lung, 106% in the test with A549/ATCC NSCLC, 105% with 786-0 renal and 119% in the test on COLO 205 colon.
Regarding `O=C1c2c(c3c4cccc(F)c4[nH]c3c3ccc4ccccc4c23)C(=O)N1O`, the growth in the test on NCI-H23 lung is 56.2%; in the test with NCI-H226 lung it was 54.1%; in the test on NCI-H322M lung, 64%; in the test with HOP-62 NSCLC it was 63.2%; in the test on NCI-H460 lung, 10.9%; in the test on HOP-92 NSCLC, 79.1%. The growth in the test with NCI-H522 lung was 30%; in the test with A549/ATCC NSCLC, 65.7%; in the test on 786-0 renal, 70.7%; in the test with COLO 205 colon, 57.4%.
With `CC(Sc1nc2sc3c(c2c(=O)n1-c1ccc(Cl)cc1)CCCC3)C(=O)Nc1nc(-c2ccc(Br)cc2)cs1` (stereo not given), the growth is 95.3% in the test with NCI-H23 lung; 94.3% in the test on NCI-H226 lung; 95.8% in the test with NCI-H322M lung; 91.5% in the test on HOP-62 NSCLC; 104% in the test with NCI-H460 lung; 110% in the test on HOP-92 NSCLC. Moreover, the growth in the test on NCI-H522 lung was 82.1%; with A549/ATCC NSCLC it was 100%; in the test with 786-0 renal, 92.6%; in the test with COLO 205 colon, 110%.
For the compound `C=C1C(=O)O[C@H]2[C@H]1CC/C(CNC(=O)C(C)c1ccc(CC(C)C)cc1)=C\CC[C@@]1(C)O[C@@H]21` (stereo not given in full), the growth in the test on NCI-H23 lung is 51.4%; in the test with NCI-H226 lung, 75.1%; in the test on NCI-H322M lung, 72.3%; in the test on HOP-62 NSCLC, 60%; with NCI-H460 lung, 36.2%; in the test with HOP-92 NSCLC it was -19.1% (active). Besides, the growth is 7.53% (active) in the test on NCI-H522 lung, 42.2% in the test with A549/ATCC NSCLC, -86% (active) in the test with 786-0 renal and -34.8% (active) with COLO 205 colon.
For the compound `CCCCC/C=C/C(C)=C/C1CC(C)C/C=C/CCC(O)C(OC(N)=O)CCC(C)CC(O)C(C)C(=O)O1` (stereo not given), the growth was 97.6% in the test with NCI-H23 lung; 104% in the test with NCI-H226 lung; 101% in the test on NCI-H322M lung; 82.7% with HOP-62 NSCLC; 67% in the test with NCI-H460 lung; 24.5% in the test with HOP-92 NSCLC. Also, the growth with NCI-H522 lung was 79.2%; with A549/ATCC NSCLC, 85%; in the test on 786-0 renal, 77.9%; in the test with COLO 205 colon, 121%.
For `COc1cc2c(c(OC)c1OC)-c1ccc(NNC(=S)N(Cc3cccc(C[N+](Cc4cccc(CNC56CC7CC(CC(C7)C5)C6)c4)(Cc4cccc(CNC56CC7CC(CC(C7)C5)C6)c4)Cc4cccc(CN(C(=S)NNc5ccc6c(cc5=O)[C@@H](NC(C)=O)CCc5cc(OC)c(OC)c(OC)c5-6)C56CC7CC(CC(C7)C5)C6)c4)c3)C34CC5CC(CC(C5)C3)C4)c(=O)cc1[C@@H](NC(C)=O)CC2` (stereo not given in full), the growth in the test on NCI-H23 lung was 20.7%; in the test on NCI-H226 lung it was -8.38% (active); in the test on NCI-H322M lung, 49.6%; with HOP-62 NSCLC, 48.6%; in the test on NCI-H460 lung, 2.48% (active); with HOP-92 NSCLC, -5.87% (active). The growth is -22.8% (active) in the test on NCI-H522 lung, 20.9% in the test on A549/ATCC NSCLC, 11% in the test on 786-0 renal and -56.9% (active) with COLO 205 colon.
